Experimental findings from ChEMBL document CHEMBL4513216, “Probing the Open Global Health Chemical Diversity Library for Multistage-Active Starting Points for Next-Generation Antimalarials” (ACS Infect Dis, 2020) are described below.

In all, about 69,000 compounds went through this assay and about 8,600 (12%) showed an effect of 50% or more. Shown is part of a subset that was picked to be rich in strong results.

The test concerns Plasmodium berghei. Kind of test: Screen against P. berghei liver stage (PbLuc), transformed with Luciferase, at 10uM. The class given is functional, HepG2. Conditions: tested at 10 uM.
For `CCn1cnnc1CNC(=O)N1CCN(Cc2ccsc2)CC1`, the INHIBITION is listed as -63.3%.
For `Cc1ccc(N2CC[C@@H]3[C@@H]2CCN3Cc2ccsc2)nn1`, the INHIBITION is 51.2%.
With `Cn1ccc(C(=O)N2CCC(c3cc(CCO)n(C)n3)C2)n1` (stereo unspecified), the INHIBITION is listed as -3.94%.
To `CN(Cc1ccncc1)C1CC2(CCN(Cc3ccccn3)CC2)C1` belongs 28.7%; to `Cc1c(C(=O)O)cnn1-c1ccc(-c2nc(C(C)C)no2)cn1`, -44.7%.
With `COc1c(NS(=O)(=O)c2ccc(C)c(C)c2)c(C)nn1C`, the INHIBITION came to 51.1%.
Turning to `O=C(CCc1ccncc1)N1CCCC(n2cccn2)C1` (stereo unspecified), the INHIBITION is listed as 24.39%.
As for `COCc1csc(NC(=O)NCc2ccccn2)n1`, the INHIBITION is -3.99%.
On to `CC(CO)NC(=O)Nc1ccc(S(C)(=O)=O)nc1` (stereo unspecified), for which the INHIBITION was found to be -38.695%.
With `Cc1ccc(OCC(O)CN(C)CC(=O)NC(C)C)c(C)c1` (stereo unspecified), the INHIBITION is given as 33%.
For `COc1ccc(F)cc1NC(=O)NCC1(C)COC1`, the INHIBITION stood at 25.25%.
For `CCOC(=O)N1CCN(C(=O)c2sc(-c3ccc(F)cc3)nc2C)CC1`, the INHIBITION is reported as 18.8%.
For the molecule `CCc1[nH]c2c(CNC(=O)C3CNC(=O)C3)cc(C)cc2c1C` (stereo unspecified), the INHIBITION was determined as 25.8%.
Regarding `O=C(c1cn(CC(=O)N2CCCCC2)c2ccccc12)C1CC1`, the INHIBITION worked out at 13.94%.
As for `Cc1nn(C)c(Cl)c1C1CCCN1C(=O)c1ccc(O)nc1` (stereo unspecified), the INHIBITION was 48.1%.
For the molecule `Cc1cc(CNS(C)(=O)=O)ccc1N(C)C`, the INHIBITION is given as 25.5%.
With `CCOc1cccc(CCNC(=O)Cc2ccccc2O)n1`, the INHIBITION is reported as 20.1%.
As to `COC(=O)COc1c(F)cc(Br)cc1C(C)=O`, the INHIBITION amounted to 8.24%.
Regarding `Cc1nc(CN2CCN(C(=O)COCc3ccccc3)CC2)no1`, the INHIBITION is on record as 4.2%.
`CC(C)(NS(C)(=O)=O)c1nc(-c2ccc(F)cc2Cl)no1`: the INHIBITION is -9.76%.
With `Cc1noc(C(C)N2CCN(Cc3noc(C4CC4)n3)CC2)n1` (stereo unspecified), the INHIBITION is given as 37.4%.
To `COCCc1noc(CN2CCCC2c2noc(C(C)C)n2)n1` (stereo unspecified) belongs 21.8%; to `Cc1nc(C2CCN(C(=O)c3cc(C4CC4)[nH]n3)CC2)no1`, 11.9%; to `Cc1cnc(C(=O)N2CCC(C(=O)c3cc(F)ccc3F)CC2)cn1`, -121%.
Consider `COc1ccc2c(c1)CCCN(CC(=O)NCC1CCCO1)C2` (stereo unspecified), for which the INHIBITION was found to be 39.6%.
To `CC1(C)CN(CC(O)C(C)(C)C)C(=O)CN(C(=O)c2ccccc2)C1` (stereo unspecified) belongs 4.07%; to `c1ccc(C[C@H]2CN(C3CCOCC3)CC[C@H]2OCC2CC2)cc1`, -54.1%.
The value for `Cc1n[nH]c(C)c1-c1cnc(CC2CCCN(S(C)(=O)=O)C2)cn1` (stereo unspecified) was -38.2%.
Regarding `CCc1nnc(Nc2cccc(C3CCCN(CC(C)(C)C)C3)n2)s1` (stereo unspecified), the INHIBITION is reported as -34.6%.
With `Cc1ccc2nc(C)c(C)c(C(=O)N[C@H]3COC[C@@H]3N3CCCC3)c2c1`, the INHIBITION came to 59.1%.
With `CCC(CC)(CNC(=O)OC(C)(C)C)NC(=O)C1CC1`, the INHIBITION was -120%.
For `Cc1nc(C)n(CC2CN(Cc3cccc4ccccc34)CCO2)n1` (stereo unspecified), the INHIBITION stood at 37.4%.
With `CCOCCCOC(=O)c1ccc2c(c1)[nH]c(=O)n2C`, the INHIBITION amounted to -5.47%.
As for `COCC(=O)N1C[C@@H](C)[C@](O)(C(C)C)C1`, the INHIBITION was 46.4%.
To `c1cc2c(cc1CN1CCN(Cc3noc(C4CC4)n3)CC1)OCO2` belongs -28%; to `Cc1cc(CCC(=O)Nc2nncs2)nc(C2CCCN2)n1` (stereo unspecified), 5.11%.
To `CC(C)(C)c1n[nH]cc1CNC1CCC(O)CC1` (stereo unspecified) belongs 5.87%; to `COc1ccc([C@@H]2CN(C(=O)c3cscn3)C[C@H]2C(=O)O)cc1`, -9.32%.
Regarding `OC1CCN(CCCn2ccnc2-c2c[nH]cn2)CC1`, the INHIBITION is given as -0.273%.
Turning to `CC(C)Nc1ncnc2c1CCN(C(=O)CN(C)C)CC2`, the INHIBITION is 36.9%.
For `c1csc(-c2noc(CNC3CCc4ncnn4C3)n2)c1` (stereo unspecified), the INHIBITION was found to be 0.65%.
Take `Nc1nccnc1CC1CCCN(Cc2cccc3[nH]ccc23)C1` (stereo unspecified): the INHIBITION is -1.16%.
The value for `O=c1[nH]c2nc(N3CCCC3)ncc2c(=O)n1-c1cccc(F)c1` was 2.69%.
In the case of `COc1ccc2c(c1)OCC(C(=O)NCc1nc3c(s1)CCCC3)C2` (stereo unspecified), the INHIBITION came out at -23.3%.
Turning to `CCNc1nc(C)c(C(=O)N2CCN(c3ncccc3C)CC2)s1`, the INHIBITION is on record as -11.2%.
To `COc1ccc(NC(=O)CSc2nncn2-n2cccc2)c(OC)c1` belongs 31.6%; to `Cc1cc(N2CCC3(CCCN(CCO)C3=O)C2)nc(C)c1C#N` (stereo unspecified), 38%.
For `COc1ccccc1C(=O)N1Cc2cc(C)ccc2OCC1CN(C)C` (stereo unspecified), the INHIBITION is 60.3%.
The value for `Cc1cc(C)n2nc(C(=O)N3CCCC4(CNC(=O)O4)C3)cc2n1` (stereo unspecified) was 27.4%.
As to `Cc1nnc(C2Cc3ccccc3CN2Cc2nc(C(C)C)no2)o1` (stereo unspecified), the INHIBITION was -10.1%.
For the molecule `CCc1c(C)nc(C2CCCN2C(=O)c2cc(C)no2)nc1O` (stereo unspecified), the INHIBITION is on record as 30.4%.
With `CCOc1nnc(CN2CCN(CCOC)C(C)C2)s1` (stereo unspecified), the INHIBITION is recorded as 51.7%.
Turning to `CS(=O)(=O)c1cncnc1C1CCCN(C(=O)Nc2ccccc2F)C1` (stereo unspecified), the INHIBITION amounted to -8.76%.
On to `CN(C)C(=O)c1cn[nH]c1C1CCCN1Cc1nccn1C` (stereo unspecified), for which the INHIBITION was 55.8%.
`c1ccc2c(c1)CC(N1CCCC(NCc3ccc4nonc4c3)C1)C2` (stereo unspecified): the INHIBITION is listed as 50.1%.
Consider `CCc1cnc(N2CCCC(CCC(N)=O)C2)nc1` (stereo unspecified), for which the INHIBITION was 17.9%.
To `CCc1nc(CN(C)CC(=O)N(C)C2CC2)cs1` belongs 42.6%; to `Cc1cc(C)n(CCC(=O)N2CCCC(n3nc(C)nc3C)C2)n1` (stereo unspecified), 30.2%.
In the case of `O=C(NCC1(N2CCOCC2)CCSC1)Nc1ccncc1` (stereo unspecified), the INHIBITION is recorded as 18.6%.
Turning to `CCc1nc(C2CCCN(C(=O)CN(C)S(C)(=O)=O)C2)no1` (stereo unspecified), the INHIBITION stood at 51.3%.
With `CCOc1cc(=O)n2c(c1C(=O)OCc1cccc(C)c1)CCCC2`, the INHIBITION stood at 43.8%.
In the case of `CC(=O)N1CCN(C(=O)c2ccc(-c3cccc(C)c3)[nH]c2=O)CC1`, the INHIBITION stood at 35.7%.
As for `O=C(NCc1cnc2n1CCN(Cc1nccs1)C2)c1ccno1`, the INHIBITION worked out at 23.1%.
The value for `CCc1cnc(CN(C)C2CCN(CCn3cc(C#N)cn3)C2)o1` (stereo unspecified) was 52.5%; that for `CN1CCc2[nH]cnc2C12CCN(C(=O)CCc1cccs1)CC2` was 31.9%; that for `O[C@@H]1CN(c2nc3ccccc3s2)CC[C@H]1c1ccc2c(c1)OCO2` was 68.1%.
To `O=C(NCc1cncc2c1CCN(C1CCOCC1)C2)c1ccno1` belongs 34.5%.
Consider `CC(=O)NCc1ccc(C(=O)N2CCCC2c2cnn(C)c2)o1` (stereo unspecified), for which the INHIBITION was determined as -1.88%.
The value for `N#Cc1cnc2ccccc2c1N1CCN(CCC(=O)O)CC1` was 5.87%; that for `Cc1ccnc(OC[C@]23COC[C@H]2CN(C(=O)c2ncccn2)C3)n1` was 18.4%.
For `Cc1cc(CN2CCCC(CNC(=O)Cn3cccn3)C2)oc1C` (stereo unspecified), the INHIBITION turned out to be 57.6%.
`C[C@@H]1CN(CCCOc2ccc(F)cc2)CC[C@@]1(O)C1CCOCC1`: the INHIBITION is listed as 7.24%.
For the molecule `O=C1NC2(CCN(C(=O)N3CCOCC3)CC2)CC1c1cccnc1` (stereo unspecified), the INHIBITION is on record as 9.34%.
Regarding `CN(C(=O)CNc1ccc(C#N)cc1)C1CCN(c2ccccn2)CC1`, the INHIBITION is 11.2%.
`CCn1c(Cn2cncn2)nnc1C1CCN(CC2[C@H]3CNC[C@@H]23)CC1` (stereo partly specified): the INHIBITION is listed as 57.1%.
Turning to `CN1N=C(C(=O)N(Cc2ccco2)C2CC2)CCC1=O`, the INHIBITION is given as 19%.
To `COCCO[C@@H]1CCN(C(=O)c2ccc(C)o2)[C@@H]1Cc1cccnc1` belongs 2.3%; to `COCCn1cnnc1CN(C)c1nc(N)nc2c1CCCC2`, 23.3%; to `COCCC(=O)N1C[C@@H](c2cccc(OC)c2)[C@@]2(CCCCC(=O)N2)C1`, 3.48%.
The value for `Cc1ccc(CN2C[C@@H]3C[C@H](C(=O)Nc4cccnc4)[C@H](C2)O3)cc1` was 64.9%.
On to `CCN(Cc1ccncc1)CC1(O)CCN(C(=O)c2cccc(C)c2)C1` (stereo unspecified), for which the INHIBITION was -9.32%.
The value for `N#Cc1ccc(N2CCCN(CCCn3cncn3)CC2)cc1` was 9.87%.
As to `Cc1nc(C2CCCN2C(=O)c2ccc(N(C)C)nn2)no1` (stereo unspecified), the INHIBITION is on record as -16.98%.
`CCCn1nccc1NC(=O)CN1CCc2c(nc(C3CC3)n2C)C1`: the INHIBITION was found to be 5.7%.
Regarding `CCc1nc(CCn2ccnc2-c2nccn2C)no1`, the INHIBITION is recorded as 65.6%.
In the case of `CCc1nc(CN2CCCN(C(=O)C(CC)OC)CC2)cs1` (stereo unspecified), the INHIBITION worked out at -4.94%.
`CC(NC(=O)NCCCN(C)S(C)(=O)=O)c1cccc(Cl)c1` (stereo unspecified): the INHIBITION is reported as -15.8%.
Consider `O=C(c1ccc(S(=O)(=O)N2CCNCC2)cc1)N1CCCC(O)C1` (stereo unspecified), for which the INHIBITION stood at 13.3%.
Take `CCC(=O)NC1CCCN(C(=O)c2ccc(OCC3CC3)nc2)C1` (stereo unspecified): the INHIBITION amounted to 78.8%.
Turning to `N#Cc1cccn(CCOc2ccc(Cl)cc2)c1=O`, the INHIBITION came out at 77.2%.
As for `O=C(C1SCCc2ccccc21)N1CCC(O)CC1` (stereo unspecified), the INHIBITION turned out to be 50.8%.
To `CCOc1ccccc1CNC(=O)N1CCC(Cc2cnn(C)c2)C1` (stereo unspecified) belongs -12.45%.
Turning to `O=S(=O)(CC1CCCCO1)Nc1cc(F)ccc1-n1cccn1` (stereo unspecified), the INHIBITION is 25.7%.
For `O=c1ccc2c(n1Cc1cccnc1)CCC(NCc1cccnc1)C2` (stereo unspecified), the INHIBITION is -2.03%.
`Cc1cc(C)n(CC2CCCN2CCCS(C)(=O)=O)n1` (stereo unspecified): the INHIBITION stood at 3.5625%.
For the molecule `CCN(c1ccsc1C(=O)N1CCC(C)CC1)S(=O)(=O)c1ccccc1`, the INHIBITION is given as -8%.
Turning to `COC(=O)CNC(=O)c1sccc1N(C)S(=O)(=O)c1ccc(Cl)cc1`, the INHIBITION is on record as 20.1%.
The value for `Cc1nnc(N2CCCC3(CN(Cc4nccs4)CCO3)C2)o1` (stereo unspecified) was 8.67%.
To `Cc1csc([C@H]2C[C@@H]3CCN(Cc4cnn(C)c4)C[C@H]3O2)n1` belongs -63.5%; to `CCCn1ncc(C2CC(=O)NCc3nc4sc(C)cn4c32)c1C` (stereo unspecified), 44.7%.
Regarding `O=C1COc2cc(C(=O)NS(=O)(=O)c3cc(Cl)ccc3Cl)ccc2N1`, the INHIBITION is 37.4%.
Regarding `O=S(=O)(Cc1ccc(F)c(Cl)c1)NCCOc1cccnc1`, the INHIBITION stood at -11.4%.
As for `Cc1ccc(C2CN(C(=O)NCc3nnc4ccccn34)CCO2)o1` (stereo unspecified), the INHIBITION was found to be 61.3%.
As for `CNC(=O)CN(C)c1nc(-c2ccncc2)nc2c1CCN(C(C)=O)C2`, the INHIBITION was 31.8%.
As to `Fc1cccc(CN2CCOC3(COCCN(CC4CC4)C3)C2)c1` (stereo unspecified), the INHIBITION worked out at 81%.
Consider `CN(C)C1CC2(CCN(C(=O)c3csnn3)CC2)c2ccccc21` (stereo unspecified), for which the INHIBITION was found to be -22.1%.
